Results filed as inconclusive are left out. Calls of active or inactive are those of the source. Rule for the calls: active = hit-call score of the fitted dose curve at least 0.9, where 1 is the maximum; inconclusive = response in the unintended direction; inactive = score below 0.9.

A word on the AC50: it is the midpoint of the concentration-response curve, whichever way the signal moves.

Chain of bovine Estrogen Receptor (ER), ESR1 (gene 407238) (P49884 whole entry, looked up): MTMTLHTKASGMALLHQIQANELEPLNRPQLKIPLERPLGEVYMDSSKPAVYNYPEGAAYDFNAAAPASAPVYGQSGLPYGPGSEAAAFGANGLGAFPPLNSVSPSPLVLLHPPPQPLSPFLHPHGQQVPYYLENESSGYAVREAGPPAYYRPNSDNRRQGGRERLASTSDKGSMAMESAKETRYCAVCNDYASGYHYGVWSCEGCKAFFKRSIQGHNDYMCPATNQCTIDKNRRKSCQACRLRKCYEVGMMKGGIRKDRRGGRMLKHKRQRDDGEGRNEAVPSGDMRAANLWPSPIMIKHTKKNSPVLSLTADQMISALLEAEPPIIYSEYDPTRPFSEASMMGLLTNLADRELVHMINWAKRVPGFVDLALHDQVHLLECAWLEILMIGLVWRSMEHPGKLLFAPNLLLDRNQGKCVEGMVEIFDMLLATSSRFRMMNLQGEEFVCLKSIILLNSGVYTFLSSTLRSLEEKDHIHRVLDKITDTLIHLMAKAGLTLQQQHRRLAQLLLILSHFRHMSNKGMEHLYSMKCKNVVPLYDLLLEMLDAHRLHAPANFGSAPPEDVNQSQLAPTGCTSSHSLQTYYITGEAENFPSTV
Chain of human Constitutive Androstane Receptor (CAR), NR1I3 (gene 9970) (Q14994 whole entry, looked up): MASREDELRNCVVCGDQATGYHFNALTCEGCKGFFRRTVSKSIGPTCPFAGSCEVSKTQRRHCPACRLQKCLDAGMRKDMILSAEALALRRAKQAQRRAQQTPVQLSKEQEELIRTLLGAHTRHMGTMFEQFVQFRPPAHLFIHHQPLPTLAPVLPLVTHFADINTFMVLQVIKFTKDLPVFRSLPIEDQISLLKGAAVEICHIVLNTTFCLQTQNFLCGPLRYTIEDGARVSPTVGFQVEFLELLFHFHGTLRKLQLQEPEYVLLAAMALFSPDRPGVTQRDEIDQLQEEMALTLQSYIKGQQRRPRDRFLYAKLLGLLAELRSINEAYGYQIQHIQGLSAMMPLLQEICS
Chain of Voltage-gated inwardly rectifying potassium channel KCNH2 (Homo sapiens) (Q12809 whole entry, looked up): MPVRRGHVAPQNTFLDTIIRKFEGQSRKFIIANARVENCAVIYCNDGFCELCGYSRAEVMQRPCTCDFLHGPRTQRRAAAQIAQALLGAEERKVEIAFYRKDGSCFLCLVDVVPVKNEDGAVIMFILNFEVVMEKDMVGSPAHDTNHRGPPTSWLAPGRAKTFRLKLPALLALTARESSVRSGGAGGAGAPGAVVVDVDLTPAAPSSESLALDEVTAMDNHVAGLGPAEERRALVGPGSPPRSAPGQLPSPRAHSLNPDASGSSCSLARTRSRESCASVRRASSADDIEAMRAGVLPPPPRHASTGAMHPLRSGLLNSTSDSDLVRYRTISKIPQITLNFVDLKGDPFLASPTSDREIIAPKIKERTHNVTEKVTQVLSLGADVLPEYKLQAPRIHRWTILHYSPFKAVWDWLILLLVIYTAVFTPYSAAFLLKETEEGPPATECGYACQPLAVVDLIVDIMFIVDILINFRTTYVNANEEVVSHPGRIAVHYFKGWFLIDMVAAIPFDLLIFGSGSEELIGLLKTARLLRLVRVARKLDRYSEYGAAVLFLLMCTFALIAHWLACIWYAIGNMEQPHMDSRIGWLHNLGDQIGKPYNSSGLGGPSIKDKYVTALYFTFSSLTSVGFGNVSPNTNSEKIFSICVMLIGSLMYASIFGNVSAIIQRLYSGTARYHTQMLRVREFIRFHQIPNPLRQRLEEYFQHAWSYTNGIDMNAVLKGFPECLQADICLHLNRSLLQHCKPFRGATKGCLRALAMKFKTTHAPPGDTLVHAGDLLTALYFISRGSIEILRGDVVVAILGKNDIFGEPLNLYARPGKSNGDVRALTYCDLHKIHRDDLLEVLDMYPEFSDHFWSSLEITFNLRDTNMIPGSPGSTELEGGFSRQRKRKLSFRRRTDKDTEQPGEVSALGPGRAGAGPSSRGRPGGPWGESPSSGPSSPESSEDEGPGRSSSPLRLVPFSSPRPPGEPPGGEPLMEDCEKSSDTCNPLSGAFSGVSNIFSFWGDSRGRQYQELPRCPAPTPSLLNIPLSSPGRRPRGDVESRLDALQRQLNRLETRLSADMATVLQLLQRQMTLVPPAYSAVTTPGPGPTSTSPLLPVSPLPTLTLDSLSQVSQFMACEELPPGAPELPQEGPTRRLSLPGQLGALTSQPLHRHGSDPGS

One test has as its target Voltage-gated inwardly rectifying potassium channel KCNH2 (Homo sapiens) (UniProt Q12809). Kind of test: NVS_IC_hKhERGCh: NovaScreen (NVS) Ion Channel Assay for human Potassium Channel ERG (KhERGCh) (AID 2283333). On the procedure:
NVS_IC_hKhERGCh is a biochemical, single-readout assay that uses extracted gene-proteins from CHO in a cell-free assay. Measurements were taken 0.75 hour after chemical dosing in a 48-well plate.NVS_IC_hKhERGCh is one of one assay component(s) measured or calculated from the NVS_IC_hKhERGCh assay. It is designed to make measurements of radioligand binding, a form of binding reporter, as detected with scintillation counting signals by Filter-based radiodetection technology.Data from the assay component NVS_IC_hKhERGCh was analyzed into 1 assay endpoint. This assay endpoint, NVS_IC_hKhERGCh, was analyzed in the positive analysis fitting direction relative to DMSO as the negative control and baseline of activity. Using a type of binding reporter, loss-of-signal activity can be used to understand changes in the binding as they relate to the gene KCNH2. Furthermore, this assay endpoint can be referred to as a primary readout, because the performed assay has only produced 1 assay endpoint. To generalize the intended target to other relatable targets, this assay endpoint is annotated to the ion channel intended target family, where the subfamily is potassium channel.
Binding assays used specific radioligands (tritiated, iodinated) with non-radioactive competitive displacement ligands in agonist or antagonist protocols (as indicated) and various reference compounds and inhibitors to titrate specific binding to receptors and transporters. Most enzyme assays (CYPs, kinases, phosphatases, proteases, HDACs) used recombinant protein and specific substrates (fluorescence mostly, some colorimetric and radioactive) and inhibitors, followed by a biochemical separation of substrate and product. All assays for the biochemical HTS were initially run in duplicate at a single concentration (10 uM for CYP450 assays and 25 uM for all others). […] Each assay was run with positive and negative controls, and concurrent controls on every plate. […]
`CCCCC(C#N)(Cn1cncn1)c1ccc(Cl)cc1` (configuration not stated): the compound was called inactive.
Turning to `CCCN(CC)CC1COC2(CCC(C(C)(C)C)CC2)O1` (configuration not stated), the AC50 is 5.15 µM (active).
As to `CCCCC(O)(Cn1cncn1)c1ccc(Cl)cc1Cl` (configuration not stated), the half-maximal activity concentration (AC50) was 13.4 µM (active).

System in the next test: not listed separately
In words: NVS_IC_rCaBTZCHL: NovaScreen (NVS) Ion Channel Assay for Calcium Channel, Type L, Benzothiazepine Site (CaBTZCHL) (AID 2283337). In a few lines: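 Rat cortical membrane preparation, cell-free. Radioligand displaced by test chemical; 1.5 h incubation; filtration, scintillation count. DMSO = negative control/baseline. Primary: duplicate, 25 uM; secondary: concentration series.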
Consider `CCCCC(C#N)(Cn1cncn1)c1ccc(Cl)cc1` (configuration not stated), for which the result was inactive.
Take `Cn1c(-c2ccccc2)cc(-c2ccccc2)[n+]1C`: the concentration at half-maximal activity (AC50) was 33.3 µM (active).
The same measure, in the same setting: next, `CCCN(CC)CC1COC2(CCC(C(C)(C)C)CC2)O1` (configuration not stated): 9.84 µM (active).
`CCCCC(O)(Cn1cncn1)c1ccc(Cl)cc1Cl` (configuration not stated): the result was inactive.

The next test relates to guinea pig Histamine Receptor (H2), gene 100729734. Kind of test: NVS_GPCR_gH2: NovaScreen (NVS) G Protein-Coupled Receptor Assay for guinea pig Histamine Receptor (H2) (AID 2283342). A digest of the protocol:
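Guinea pig striatal membrane preparation with specific radioligand; bound counts measured by filtration and scintillation 1 h post-dosing, DMSO as baseline. Chemicals passing a 25 uM duplicate screen were titrated to a 50 uM maximum.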
Turning to `CCNP(=S)(OC)O/C(C)=C/C(=O)OC(C)C` (configuration not stated), the AC50 was 16.1 µM (active).
Still for that read-out and setting: next, `CCCCC(C#N)(Cn1cncn1)c1ccc(Cl)cc1` (configuration not stated): 29.7 µM (active).
Turning to `Cn1c(-c2ccccc2)cc(-c2ccccc2)[n+]1C`, the compound was called inactive.
Turning to `CCCN(CC)CC1COC2(CCC(C(C)(C)C)CC2)O1` (configuration not stated), the AC50 is 9.65 µM (active).
As for `CC(C)(C)C(=O)C(Oc1ccc(Cl)cc1)n1cncn1` (configuration not stated), the result was inactive.
Same read-out and setting: next, `CSC(=O)c1c(C(F)F)nc(C(F)(F)F)c(C(=O)SC)c1CC(C)C`: “inactive”.

The test system of another test is NCBI gene 100848466. Kind of test: NVS_NR_bPR: NovaScreen (NVS) Nuclear Receptor Binding Assay for bovine Progextron Receptor (PR) (AID 2283343).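 For AC50: actives lower bound radioligand signal below DMSO meaning displacement of the label.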 In a few lines:
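Steps: bovine uterine membranes were dosed with chemical alongside radioligand, incubated 18 hours, then radiodetected by scintillation counting. Initial testing used 25 uM in duplicate; confirmed actives were rerun as concentration series.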
As to `N#Cc1c(Cl)cccc1Cl`, the result was inactive.
For `CCN(CC)c1nc(C)cc(OP(=S)(OC)OC)n1`, the AC50 is 18.5 µM (active).
Consider `O=C1C2CC=CCC2C(=O)N1SC(Cl)(Cl)Cl` (configuration not stated), for which the compound was classed as inactive.
The same measure, in the same setting: next, `COCC(=O)N(c1c(C)cccc1C)C(C)C(=O)OC` (configuration not stated): “inactive”; `CCCCC(C#N)(Cn1cncn1)c1ccc(Cl)cc1` (configuration not stated): “inactive”.
`COP(=S)(OC)Oc1ccc([N+](=O)[O-])c(C)c1`: the concentration at half-maximal activity (AC50) was 14.8 µM (active).
Consider `CC(C)(C)C(=O)C(Oc1ccc(Cl)cc1)n1cncn1` (configuration not stated), for which the outcome was inactive.
As for `CC(C)=CC1C(C(=O)OCc2coc(Cc3ccccc3)c2)C1(C)C` (configuration not stated), the AC50 is 25 µM (active).
As to `N#Cc1c[nH]cc1-c1cccc2c1OC(F)(F)O2`, the compound was called inactive.
As for `CCCCC(O)(Cn1cncn1)c1ccc(Cl)cc1Cl` (configuration not stated), the AC50 is 7.24 µM (active).
For `CC1(C)C(C=C(Cl)Cl)C1C(=O)OC(C#N)c1cccc(Oc2ccccc2)c1` (configuration not stated), the call was inactive.
On to `COC(=O)c1c(C(F)F)nc(C(F)(F)F)c(C2=NCCS2)c1CC(C)C`, for which the outcome was inactive.

The next test concerns the target human Constitutive Androstane Receptor (CAR), NR1I3 (gene 9970) (UniProt Q14994). In words: NVS_NR_hCAR_Antagonist: NovaScreen (NVS) Nuclear Receptor Binding Assay for human Constitutive Androstane Receptor Antagonism (CAR) (AID 2283344). A digest of the protocol: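 Single 25 uM duplicate primary screen, with concentration-series follow-up on actives. Cell-free binding format run in antagonist mode, TR-FRET signal taken 1 h post-dose; activity is signal loss relative to DMSO.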
As for `N#Cc1c(Cl)cccc1Cl`, the result was inactive.
On to `CC(C)NC(=O)N1CC(=O)N(c2cc(Cl)cc(Cl)c2)C1=O`, for which the compound was classed as inactive.
As for `CCN(CC)C(=O)C(C)Oc1cccc2ccccc12` (configuration not stated), the half-maximal activity concentration (AC50) is 34.2 µM (active).
Take `CNC(=O)Oc1cccc2ccccc12`: the compound was called inactive.
On to `COC(=O)NS(=O)(=O)c1ccc(N)cc1`, for which the call was inactive.
The same measure, in the same setting: the entry for `O=C1C2CC=CCC2C(=O)N1SC(Cl)(Cl)Cl` (configuration not stated) is “inactive”.
Still for that read-out and setting: the entry for `CCOc1nc(F)cc2nc(S(=O)(=O)Nc3c(Cl)cccc3Cl)nn12` is “inactive”; for `COCC(=O)N(c1c(C)cccc1C)C(C)C(=O)OC` (configuration not stated) it is “inactive”; for `CCOC(=O)C(C)OC(=O)c1cc(Oc2ccc(C(F)(F)F)cc2Cl)ccc1[N+](=O)[O-]` (configuration not stated) it is “inactive”.
For the compound `CCCCC(C#N)(Cn1cncn1)c1ccc(Cl)cc1` (configuration not stated), the result was inactive.
The same measure, in the same setting: the entry for `CN=C=S` is “inactive”.
Take `COP(=S)(OC)Oc1ccc([N+](=O)[O-])c(C)c1`: the compound was classed as inactive.
Take `CCOP(=O)(OCC)Oc1nc(Cl)c(Cl)cc1Cl`: the concentration at half-maximal activity (AC50) is 16.1 µM (active).
With `CC(C)(C)C(=O)C(Oc1ccc(Cl)cc1)n1cncn1` (configuration not stated), the result was inactive.
Same read-out and setting: the entry for `C=C(C)CN(CC)c1c([N+](=O)[O-])cc(C(F)(F)F)cc1[N+](=O)[O-]` is “inactive”.
The same measure, in the same setting: the entry for `CC(C)=CC1C(C(=O)OCc2coc(Cc3ccccc3)c2)C1(C)C` (configuration not stated) is “inactive”; for `COP(=S)(OC)SCn1nnc2ccccc2c1=O` it is “inactive”; for `CC(C)C1(C)N=C(c2ncccc2C(=O)O)NC1=O` (configuration not stated) it is “inactive”.
On the same count and under the same terms, the entry for `CC(C)Oc1cccc(NC(=O)c2ccccc2C(F)(F)F)c1` is “inactive”.
For `CCOc1cc(C(C)(C)C)ccc1C1COC(c2c(F)cccc2F)=N1` (configuration not stated), the outcome was inactive.
Still for that read-out and setting: the entry for `CCC(C)n1c(=O)[nH]c(C)c(Br)c1=O` (configuration not stated) is “inactive”.
Turning to `CCCCOCN(C(=O)CCl)c1c(CC)cccc1CC`, the concentration at half-maximal activity (AC50) was 14.6 µM (active).
`COC(=O)c1c(C(F)F)nc(C(F)(F)F)c(C2=NCCS2)c1CC(C)C`: the compound was called inactive.

The target of a further test is bovine Estrogen Receptor (ER), ESR1 (gene 407238) (UniProt P49884). In words: NVS_NR_bER: NovaScreen (NVS) Nuclear Receptor Binding Assay for bovine Estrogen Receptor (ER) (AID 2283345).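 Note: actives lower the bound radioligand count which means they displace the ER ligand.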 A digest of the protocol:
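Bovine uterine membranes; tritiated or iodinated radioligand; competitive displacement; 18 h; scintillation read; DMSO negative control; 25 uM duplicates, then concentration series for actives.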
For the compound `N#Cc1c(Cl)cccc1Cl`, the outcome was inactive.
Turning to `O=c1n(Cl)c(=O)n(Cl)c(=O)n1Cl`, the result was inactive.
Same read-out and setting: the entry for `OC(c1ccc(Cl)cc1)(c1ccc(Cl)cc1)C(Cl)(Cl)Cl` is “inactive”; for `CCOC(=O)C(C)OC(=O)c1cc(Oc2ccc(C(F)(F)F)cc2Cl)ccc1[N+](=O)[O-]` (configuration not stated) it is “inactive”; for `CCCCC(C#N)(Cn1cncn1)c1ccc(Cl)cc1` (configuration not stated) it is “inactive”.
As to `CN=C=S`, the compound was called inactive.
Same read-out and setting: next, `COP(=S)(OC)Oc1ccc([N+](=O)[O-])c(C)c1`: “inactive”.
On the same count and under the same terms, next, `CC(C)(C)C(=O)C(Oc1ccc(Cl)cc1)n1cncn1` (configuration not stated): “inactive”.
With `CS(=O)(=O)c1cc(C(F)(F)F)ccc1C(=O)c1cnoc1C1CC1`, the call was inactive.
Same read-out and setting: next, `CC(C)=CC1C(C(=O)OCc2coc(Cc3ccccc3)c2)C1(C)C` (configuration not stated): “inactive”; `N#Cc1c[nH]cc1-c1cccc2c1OC(F)(F)O2`: “inactive”; `CCCCC(O)(Cn1cncn1)c1ccc(Cl)cc1Cl` (configuration not stated): “inactive”.
The same measure, in the same setting: next, `CC1(C)C(C=C(Cl)Cl)C1C(=O)OC(C#N)c1cccc(Oc2ccccc2)c1` (configuration not stated): “inactive”; `CC(C)Oc1cccc(NC(=O)c2ccccc2C(F)(F)F)c1`: “inactive”.
